# Test results published in ChEMBL document CHEMBL3433997, “St. Jude Leishmania screening dataset” (2016).
# Tests used:
# Type in all cases: functional
# [1] = molecular target: Solute carrier family 2, facilitated glucose transporter member 1 (Homo sapiens) (UniProt P11166); assay: ST_JUDE_LEISH: Cytotoxicity at 2uM final concentration against transgenic Leishmania Mexicana promastigotes LmGLUT1 that are glucose transport deficient and complemented with the human glucose transporter GLUT1. Activity is measured by DNA content using SYBR green in vitro
# [2] = molecular target: Hexose transporter 1 (Plasmodium falciparum) (UniProt O97467); assay: ST_JUDE_LEISH: Cytotoxicity at 2uM final concentration against transgenic Leishmania Mexicana promastigotes LmPfHT that are glucose transport deficient and complemented with the Plasmodium falciparum hexose transporter. Activity is measured by DNA content using SYBR green in vitro
# [3] = molecular target: Glucose transporter (Leishmania mexicana) (UniProt O61059); assay: ST_JUDE_LEISH: Cytotoxicity at 2uM final concentration against transgenic Leishmania Mexicana promastigotes LmGT2 that are glucose transport deficient and complemented with the L. Mexicana glucose transporter 2. Activity is measured by DNA content using SYBR green in vitro
# Chain of Solute carrier family 2, facilitated glucose transporter member 1 (Homo sapiens) (P11166 whole entry): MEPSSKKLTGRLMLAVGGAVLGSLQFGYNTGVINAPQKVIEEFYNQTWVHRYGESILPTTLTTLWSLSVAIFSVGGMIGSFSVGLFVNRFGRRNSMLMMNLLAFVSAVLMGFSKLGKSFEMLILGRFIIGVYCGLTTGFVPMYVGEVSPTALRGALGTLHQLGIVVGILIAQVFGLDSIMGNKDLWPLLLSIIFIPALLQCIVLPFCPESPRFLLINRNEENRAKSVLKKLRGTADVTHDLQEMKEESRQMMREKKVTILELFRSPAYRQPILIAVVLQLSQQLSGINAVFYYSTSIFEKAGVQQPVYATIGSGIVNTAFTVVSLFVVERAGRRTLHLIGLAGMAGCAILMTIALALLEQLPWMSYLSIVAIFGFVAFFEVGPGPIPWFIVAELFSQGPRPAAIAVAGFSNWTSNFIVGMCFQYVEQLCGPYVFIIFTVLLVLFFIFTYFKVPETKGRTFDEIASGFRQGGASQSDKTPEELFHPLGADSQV
smiles,measurement,setting,value
CCN1CCC(N2CCC(C(=O)Nc3cccc(-c4cccc(Cl)c4)c3)CC2)CC1,inhibition,[1],0.8%
same,inhibition,[2],-1.24%
same,inhibition,[3],2.7%
O=C(Nc1cccc(-c2cccc(-c3nc4cc(F)ccc4[nH]3)c2)c1)c1ccncc1,inhibition,[1],0.54%
same,inhibition,[2],0.29%
same,inhibition,[3],0.2%
COCCNCc1ccc(-c2ccc3c(Nc4ccc(F)cc4Cl)ccnc3c2)o1,inhibition,[1],4.1%
same,inhibition,[2],4.05%
same,inhibition,[3],5.59%
CCN(C)c1cc(C(=O)N[C@@H](Cc2ccccc2)[C@H](O)CNC(C)(C)c2cccc(OC)c2)cc(N2CCCC2=O)c1,inhibition,[1],1.69%
same,inhibition,[2],0.79%
same,inhibition,[3],4.41%
CN1CCC(C(=O)Nc2ccc(-c3cccc(-c4nc5cc(F)ccc5[nH]4)c3)cc2)CC1,inhibition,[1],8.95%
same,inhibition,[2],9.27%
same,inhibition,[3],8.51%
COc1ccccc1-c1nc2c(ccc3nc(N)nc(N)c32)[nH]1,inhibition,[1],49.5%
same,inhibition,[2],58.8%
same,inhibition,[3],4.58%
CN1CCc2cc(NS(=O)(=O)c3ccc(-c4ccc(Cl)s4)cc3)c(N3CCCCC3)cc2CC1,inhibition,[1],-0.61%
same,inhibition,[2],0.7%
same,inhibition,[3],-2.07%
CCCCOC(=O)c1ccc(NC(=O)Nc2ccc(Cn3ncc(N4CCCNCC4)c(Cl)c3=O)cc2)cc1,inhibition,[1],9.01%
same,inhibition,[2],10.1%
same,inhibition,[3],7.4%
Cc1cc(N[C@@H](CC(C)C)C(=O)NCCc2ccccc2)nc(NCC2CCCCC2)n1,inhibition,[1],6.58%
same,inhibition,[2],6.23%
same,inhibition,[3],3.37%
C=CCOC1OC(COC(c2ccccc2)(c2ccccc2)c2ccccc2)C(OC(C)=O)C(OC(C)=O)C1NC(C)=O (configuration not stated),inhibition,[1],1.33%
same,inhibition,[2],1.07%
same,inhibition,[3],0.34%
O=S(=O)(NCCN1CCCC1)c1ccc(-c2cccc(CNCCc3cccs3)c2)cc1,inhibition,[1],5.24%
same,inhibition,[2],5.07%
same,inhibition,[3],3.91%
C[C@H](Cc1ccc(C[C@@H](C)NC[C@H](O)c2cccc(Cl)c2)cc1)NC[C@H](O)COc1ccccc1,inhibition,[1],1.99%
same,inhibition,[2],1.95%
same,inhibition,[3],3.59%
O=C(/C=C/c1ccc(Cl)c(Cl)c1)NC1CCN(CCCNC(=O)c2cccc(Cl)c2)CC1,inhibition,[1],6.07%
same,inhibition,[2],6.03%
same,inhibition,[3],7.01%
CC(C)(CN)c1cc(-c2ccc(Cl)c(O)c2)c(-c2ccncc2)o1,inhibition,[1],0.01%
same,inhibition,[2],3.22%
same,inhibition,[3],1.62%
COc1ccccc1C(=O)Nc1ccc(Nc2nc(C)cc(N(C)C)n2)cc1,inhibition,[1],7.13%
same,inhibition,[2],18.3%
same,inhibition,[3],5.83%
CCC(=O)Oc1ccc(NC(=O)c2cccc(OC)c2)cc1,inhibition,[1],1.64%
same,inhibition,[2],1.17%
same,inhibition,[3],1.69%
CN(C)CCCNCc1ccc(-c2ccc(F)c(Cl)c2)o1,inhibition,[1],-0.74%
same,inhibition,[2],0.82%
same,inhibition,[3],-0.76%
Cc1nc(N)nc(N)c1OCc1cccc2c1ccc1ccccc12,inhibition,[1],3.53%
same,inhibition,[2],6.28%
same,inhibition,[3],2.84%
O=C(Nc1cccc(-c2ccc(-c3nc4cc(C(F)(F)F)ccc4[nH]3)s2)c1)c1cccnc1,inhibition,[1],4.93%
same,inhibition,[2],4.73%
same,inhibition,[3],4.16%
Cn1ccnc1CNC(=O)c1ccc(-c2ccc(-c3nc4cc(C(F)(F)F)ccc4[nH]3)s2)cc1,inhibition,[1],4.17%
same,inhibition,[2],3.3%
same,inhibition,[3],2.03%
CCCCc1ccc(-c2ccc3[nH]c(C)c(Br)c(=O)c3c2)cc1,inhibition,[1],3.02%
same,inhibition,[2],3.88%
same,inhibition,[3],2.44%
COC(=O)c1ccccc1N1CCN(CCCCNC(=O)c2ccc(NC(=O)c3cc(Cl)cc(Cl)c3)cc2)CC1,inhibition,[1],3.86%
same,inhibition,[2],5.53%
same,inhibition,[3],3.09%
CCOC(=O)c1c[nH]c2c(ccc3ccccc32)c1=O,inhibition,[1],-1.23%
same,inhibition,[2],6.87%
same,inhibition,[3],5.93%
COc1ccc(NC(=O)Nc2nc3ccccc3s2)cc1N1CCN(C)CC1,inhibition,[1],7.14%
same,inhibition,[2],4.98%
same,inhibition,[3],5.72%
Cc1ccc(NC(=O)c2ccc(CN3CCCN(CC4CCCCC4)CC3)cc2)cc1,inhibition,[1],7.01%
same,inhibition,[2],8.37%
same,inhibition,[3],9.64%
COc1ccc2nccc(NCC3(O)CCC(NCc4cc5c(cn4)OCCO5)CC3)c2n1 (configuration not stated),inhibition,[1],-1.99%
same,inhibition,[2],-1.9%
same,inhibition,[3],-2.58%
CC(CN1CCN(C)CC1)C(=O)Nc1cccc(-c2ccc(-c3nc4ccccc4[nH]3)cc2)c1 (configuration not stated),inhibition,[1],0.63%
same,inhibition,[2],1.17%
same,inhibition,[3],-1.58%
COc1ccc(CN2C(=S)N(Cc3ccccc3)C(=O)C2CC(=O)Nc2ccccc2)cc1OC (configuration not stated),inhibition,[1],0.79%
same,inhibition,[2],-0.87%
same,inhibition,[3],-2.09%
CN1CCN(c2ccnc3ccc(NC(=O)Cc4ccc(Br)c5ccccc45)cc23)CC1,inhibition,[1],0.81%
same,inhibition,[2],0.37%
same,inhibition,[3],2.02%
Oc1c(C(Nc2ccccn2)c2ccco2)cc(Cl)c2cccnc12 (configuration not stated),inhibition,[1],0.55%
same,inhibition,[2],1.24%
same,inhibition,[3],-1.1%
Cc1cc(N)c2cc(NC(=O)c3cccc4ccccc34)ccc2n1,inhibition,[1],0.77%
same,inhibition,[2],1.19%
same,inhibition,[3],0%
c1ccc(-c2nc(NCCCn3ccnc3)cc(-c3ccncc3)n2)cc1,inhibition,[1],3.22%
same,inhibition,[2],4.55%
same,inhibition,[3],1.25%
COc1cccc(NC(=O)[C@H](C)n2c(=O)[nH]c3ccccc3c2=O)c1,inhibition,[1],10.9%
same,inhibition,[2],14.1%
same,inhibition,[3],7.45%
Cc1ccccc1CNc1noc(-c2c(F)cccc2Cl)n1,inhibition,[1],4.28%
same,inhibition,[2],5.55%
same,inhibition,[3],5.34%
